This is an account of results in ChEMBL document CHEMBL2218924, “A broad activity screen in support of a chemogenomic map for kinase signalling research and drug discovery” (Biochem J, 2013).

Chain of Death-associated protein kinase 1 (Homo sapiens) (P53355 whole entry, looked up): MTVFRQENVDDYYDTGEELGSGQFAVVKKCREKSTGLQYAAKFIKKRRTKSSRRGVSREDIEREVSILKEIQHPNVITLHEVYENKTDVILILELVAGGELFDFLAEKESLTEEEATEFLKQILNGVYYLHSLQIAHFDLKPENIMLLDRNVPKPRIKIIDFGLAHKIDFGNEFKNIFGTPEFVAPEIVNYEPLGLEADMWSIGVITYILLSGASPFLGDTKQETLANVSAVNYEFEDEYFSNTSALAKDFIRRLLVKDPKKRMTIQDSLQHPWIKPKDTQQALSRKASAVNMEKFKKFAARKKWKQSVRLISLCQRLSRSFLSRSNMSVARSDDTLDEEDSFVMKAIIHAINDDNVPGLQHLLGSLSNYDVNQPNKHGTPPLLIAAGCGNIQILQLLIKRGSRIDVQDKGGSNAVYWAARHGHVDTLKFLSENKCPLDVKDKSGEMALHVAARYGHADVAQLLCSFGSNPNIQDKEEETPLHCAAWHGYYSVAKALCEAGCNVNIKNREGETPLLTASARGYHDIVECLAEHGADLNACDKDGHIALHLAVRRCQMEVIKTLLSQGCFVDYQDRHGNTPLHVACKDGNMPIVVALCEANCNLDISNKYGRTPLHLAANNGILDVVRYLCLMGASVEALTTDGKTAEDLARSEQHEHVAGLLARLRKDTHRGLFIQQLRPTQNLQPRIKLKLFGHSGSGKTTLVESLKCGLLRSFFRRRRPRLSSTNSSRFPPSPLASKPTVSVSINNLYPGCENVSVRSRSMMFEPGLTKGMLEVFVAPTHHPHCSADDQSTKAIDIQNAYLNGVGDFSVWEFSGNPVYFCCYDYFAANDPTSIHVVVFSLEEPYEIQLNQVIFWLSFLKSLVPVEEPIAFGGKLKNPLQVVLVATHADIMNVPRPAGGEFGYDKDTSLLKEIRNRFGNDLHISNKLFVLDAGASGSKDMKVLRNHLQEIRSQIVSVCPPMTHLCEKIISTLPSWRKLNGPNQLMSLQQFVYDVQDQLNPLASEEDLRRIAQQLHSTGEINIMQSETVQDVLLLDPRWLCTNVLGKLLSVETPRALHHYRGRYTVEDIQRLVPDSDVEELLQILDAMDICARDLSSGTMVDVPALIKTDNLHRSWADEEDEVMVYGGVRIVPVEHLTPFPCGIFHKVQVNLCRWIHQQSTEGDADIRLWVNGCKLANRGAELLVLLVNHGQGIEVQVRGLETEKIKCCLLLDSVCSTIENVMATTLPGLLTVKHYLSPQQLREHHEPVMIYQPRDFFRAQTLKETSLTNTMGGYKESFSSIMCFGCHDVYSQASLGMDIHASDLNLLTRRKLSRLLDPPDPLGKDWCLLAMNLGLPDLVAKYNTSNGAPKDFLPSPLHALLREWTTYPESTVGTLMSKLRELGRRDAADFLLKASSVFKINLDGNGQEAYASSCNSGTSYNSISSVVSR

This experiment addresses Death-associated protein kinase 1 (Homo sapiens) (UniProt P53355). The following applies: at 1 µM.
`CCN(CC)CCCCN1c2ccccc2Oc2ccc(Cl)cc21`: the residual activity was 107%.

As for `O=C1NC(=O)/C(=C/c2ccc3c(c2)OC(F)(F)O3)S1`, the residual activity stood at 98%. Take `O=C(Nc1cccc(Nc2nccc(Nc3cccc(C(F)(F)F)c3)n2)c1)C1CC1`: the residual activity worked out at 98%.

On to `CO[C@H]1[C@@H](OC)C[C@H](C)[C@@H](OC)C2=CC(=O)C=C(NC(=O)/C(C)=C/C=C/[C@H](OC)[C@@H](OC(N)=O)/C(C)=C/[C@@H]1C)C2=O`, for which the residual activity worked out at 96%. `COc1ccc(-c2cnc3c(-c4ccsc4)cnn3c2)cc1`: the residual activity amounted to 97%. As to `O=C1NC(=O)c2cc(Nc3ccc(F)cc3)c(Nc3ccc(F)cc3)cc21`, the residual activity is 87%. Next, `O=C(O)/C=C/c1cc(Br)c(Br)c(Br)c1Br`: 86%. The value for `Oc1ccc(-c2nc(-c3ccc(F)cc3)c(-c3ccncc3)[nH]2)cc1` was 92%; that for `CC(C)c1nn(-c2c(Cl)cccc2Cl)c2nc(Cc3ccc(OCCO)cc3)[nH]c(=O)c12` was 94%; that for `O=[N+]([O-])c1ccc(-c2nc(-c3ccc(F)cc3)c(-c3ccncc3)[nH]2)cc1` was 74%.

In the case of `COc1cc2nccc(Oc3ccc(NC(=S)NC(=O)c4ccccc4C)cc3)c2cc1OC`, the residual activity was determined as 81%. As to `COc1cc2ncnc(Nc3ccc(Oc4ccccc4)cc3)c2cc1OC`, the residual activity was 100%. With `O=C1NC(=O)c2c1c1c3ccccc3[nH]c1c1[nH]c3cc(Br)ccc3c21`, the residual activity is 85%. With `O=Nc1c(-c2c(O)[nH]c3ccccc23)[nH]c2ccccc12`, the residual activity is 91%. On to `COc1cc2ncnc(Nc3ccc(O)c(Br)c3)c2cc1OC`, for which the residual activity came to 88%. As for `O=C1c2ccccc2-[n+]2ccc3c([nH]c4ccccc43)c21`, the residual activity was found to be 86%. Turning to `N#CC(C#N)=C(N)/C(C#N)=C/c1ccc(O)cc1`, the residual activity came to 85%. Consider `CCN1/C(=C/C(C)=O)Sc2ccc(OC)cc21`, for which the residual activity amounted to 81%. As for `Ic1cccc(CSc2nnc(-c3ccncc3)o2)c1`, the residual activity turned out to be 90%. Regarding `CN(C)c1ccc(/C=C2\C(=O)Nc3ccccc32)cc1`, the residual activity was found to be 102%. For the compound `C[C@@H](N)[C@H]1CC[C@H](C(=O)Nc2ccncc2)CC1`, the residual activity was found to be 102%. On to `CC(=O)O/N=C1\C(=C2\C(=O)Nc3cc(Br)ccc32)Nc2ccccc21`, for which the residual activity is 98%. Consider `O=C(c1ccccc1)c1ccc(N2CCOCC2)cc1O`, for which the residual activity stood at 97%. The value for `COc1cc2nccc(Oc3ccc(NC(=O)Nc4cc(C)on4)c(Cl)c3)c2cc1OC` was 105%.

For the compound `Fc1ccc(-c2nc3n(c2-c2ccncc2)CCS3)cc1`, the residual activity came out at 85%.

In the case of `N#Cc1c(NC(=O)c2cccc3ccccc23)sc2c1CCCC2`, the residual activity stood at 93%. Next, `Nc1n[nH]c2nc3ccccc3nc12`: 94%.

For `CN(C)CCCn1cc(C2=C(c3c[nH]c4ccccc34)C(=O)NC2=O)c2ccccc21`, the residual activity stood at 106%. Consider `COc1cc2ncc(-c3ccccc3)nc2cc1OC`, for which the residual activity is 87%.

In the case of `NC(=O)Nc1sc(-c2ccc(F)cc2)cc1C(N)=O`, the residual activity worked out at 83%.
